# Experimental data: PubChem BioAssay AID504832 (National Center for Advancing Translational Sciences (NCATS), 2011)
# The campaign covered roughly 310,000 compounds. About 18,000 (5.8%) were called active. Not shown: some 22% with an inconclusive outcome. This excerpt belongs to a sample that is enriched for actives. Unmarked numbers belong to inactive results. Calls follow the shape of the dose curve; as a rule, active = well fitted inhibition curve with a large enough effect; inconclusive = small, poorly fitted or top-dose-only effect, or another doubt; inactive = no such curve, though single readings can be large or run the other way.
# Assay: Primary qHTS for delayed death inhibitors of the malarial parasite plastid, 48 hour incubation
# Conditions: P. falciparum luciferase growth in erythrocytes; series mostly up to 28.7 µM; activity change, negative = inhibition: at the top concentration
# Summary of the method: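 Read-out is firefly luciferase luminescence from an integrated reporter in P. falciparum, so falling signal marks reduced parasite growth. Infected erythrocytes were at 2% hematocrit and 0.1% parasitemia (final) in Albumax-supplemented RPMI 1640.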
# % is scaled to controls: 0 for no effect and ±100 for the full control effect; potency is read from the fitted curve at half-maximal effect.
Structure (SMILES),"activity change, negative = inhibition",Potency
COc1ccccc1C(=O)Nc1ccnn1C1CCN(C(=O)C(C)(C)C)CC1,-1.89%,
Cc1ccc(NC(=S)Nc2ccc(F)cc2)cc1,6.95%,
CCOC(=O)CC1COCCN1C(=O)c1cc(COc2ccc(F)c(F)c2)on1 (configuration not stated),-0.834%,
CCN(CC)S(=O)(=O)c1ccc(Cl)c(C(=O)NCCN2CCOCC2)c1,-1.82%,
O=C(Cn1cc(-c2nnnn2-c2ccc(Cl)cc2)c(=O)c2ccccc21)c1ccccc1,,1.65 µM (active)
N#Cc1cccc(NC(=O)C2CCCN(C(=O)c3ccc(Cl)cc3)C2)c1 (configuration not stated),,9.28 µM (active)
Cc1nn(-c2ccccc2)c2c1C(c1ccc(F)cc1)C(C#N)=C(N)O2 (configuration not stated),-21.9%,
C[n+]1ccccc1C1CCCC/C1=N\Nc1ccc([N+](=O)[O-])cc1[N+](=O)[O-] (configuration not stated),,3.7 µM (active)
CNC(=O)O/N=C(\N)Cc1csc2ccc(Cl)cc12,,3.7 µM (active)
COc1ccc(-n2ncc3c(SCC(=O)NNC(C)=O)ncnc32)cc1,50.2%,
CC(=O)c1c(C)[nH]c(C(=O)COC(=O)CCOc2ccc(C)cc2)c1C,-21.9%,
O=c1c2ccccc2oc2nc3n(c(=O)c12)CCCS3,-4.62%,
CCNC(=S)Nc1ccc(OC(F)(F)F)cc1,9.67%,
CC(C)c1ccc(/C=C/C(=O)NCCCN2CCOCC2)cc1,5.73%,
CSc1nnc2ccc(-c3ccc(C)cc3)nn12,30.7%,
Cc1ccc(CC(=O)Nc2ccc(S(=O)(=O)N3CCOCC3)cc2)cc1C,,9.28 µM (active)
COCCNC(=O)C(c1ccc(C)cc1)N(C(=O)CCC(=O)Nc1ccccn1)c1cccc(C)c1 (configuration not stated),-7.09%,
Cn1c(=O)c2c(ncn2CC(=O)N2CCN(c3ccccc3)CC2)n(C)c1=O,2.83%,
Cc1cc(C(=O)Nc2nnc(C3CC3)s2)c(C)s1,234%,
Cc1ccccc1NC(=O)C1CCCN(C(=O)NCc2ccccc2)C1 (configuration not stated),14.4%,
COc1ccc(C(=O)N2CCc3cc(OC)c(OC)cc3C2c2cccc([N+](=O)[O-])c2)cc1 (configuration not stated),,6.57 µM (active)
O=C(Cn1c(=O)n(Cc2ccco2)c(=O)c2ccccc21)NCC1CCCO1 (configuration not stated),0.136%,
O=C(CN1CCCCCC1)Nc1ccc(Cl)cc1F,25.3%,
CCCn1nc(NC(=O)C(C)C)c2cc3cc(OC)ccc3nc21,,11.7 µM (active)
CN(Cc1ccccc1)c1nc2c(c(=O)[nH]c(=O)n2C)n1CCSc1nc2ccccc2[nH]1,,8.28 µM (active)
Cc1cc2c(cc1C)NC(c1ccccn1)C1=C(CC(C)(C)CC1=O)N2 (configuration not stated),,10.4 µM (active)

Structure (SMILES),"activity change, negative = inhibition",Potency
CCN1/C(=C/c2ccc3ccc(C)cc3[n+]2CC)Sc2ccccc21,,1.17 µM (active)
C/C(=N\Nc1nncc2ccccc12)c1ccc(Cl)c([N+](=O)[O-])c1,50.4%,
CCCS(=O)(=O)Nc1ccc(-c2cn3c(n2)SCC3)cc1,24%,
O=C(Cc1ccc2c(c1)CCCC2)Nc1ccccc1Cl,,11.7 µM (active)
Cc1cnc(CN(C)C(=O)C2CCC(=O)N(CCc3cccc(F)c3)C2)[nH]1 (configuration not stated),18.4%,
CCOc1ccc(NS(=O)(=O)c2cc(C)c(C)cc2C)cc1,0.582%,
Cc1cc(C(C)(C)C)cc(S(=O)(=O)Nc2ccc(C(=O)O)cc2)c1C,-2.76%,
CC(c1ccccn1)N(C)C(=O)c1ccc2nc(Cc3cccc(Cl)c3)oc2c1 (configuration not stated),14%,
NS(=O)(=O)c1ccc(N=Nc2c(O)[nH]c3ccc(Br)cc23)cc1,-18.2%,
O=C(N[C@@H](Cc1c[nH]c2ccccc12)C(=O)O)OCC1c2ccccc2-c2ccccc21,14.7%,
COc1ccc(C(=O)OCC(=O)N2CC(=O)Nc3ccccc32)cc1Br,1.75%,
Cc1cc(C)cc(OCC(=O)OCC(=O)NC2CCCC2)c1,54.4%,
COc1ccc(N2C(=O)C(Cc3ccccc3)NC2=S)cc1 (configuration not stated),16.6%,
CC(C)(C)OC(=O)NC(Cc1ccccc1)C(=O)NC(CSC1CCCCO1)C(=O)NN (configuration not stated),29.4%,
Cc1ccc(S(=O)(=O)N2CCCCC2)cc1C(=O)N1CCN(CCO)CC1,0.383%,
Cc1ccc(C(=O)C(C)OC(=O)Cc2n[nH]c(=O)c3ccccc23)cc1C (configuration not stated),9.11%,
CCc1nccn1CCC(=O)N1CCCC(N2CCN(c3ccccc3F)CC2)C1 (configuration not stated),-21.7%,
O=C(Nc1ccc2c(c1)OCO2)C1CC1(Cl)Cl (configuration not stated),34.4%,
CCc1ccc(OCC(=O)OC(C)C(=O)NC2CC2)cc1 (configuration not stated),75.2%,
C#Cc1ccc([C@@H]2C=C(C(=O)O)O[C@H](OCCCCO)C2)cc1,43.4%,
O=C(NCC1CCCO1)c1cc(-c2ccccc2)nc2ccccc12 (configuration not stated),-16.3%,
CCN(CC)c1ccc([N+](=O)[O-])c2cccnc12,7.92%,
COC(=O)c1[nH]c2ccc(Br)cc2c1NC(=O)Oc1ccccc1,-15.2%,
O=C(NCCNc1ccccc1[N+](=O)[O-])c1ccccc1F,192%,
Cc1c(Cl)c([N+](=O)[O-])nn1CC(=O)NCCCN1CCOCC1,24%,
C=CCOc1ccc(/C=C/C(=O)OCC(=O)NC(C)c2ccc(F)cc2)cc1 (configuration not stated),0%,

Structure (SMILES),"activity change, negative = inhibition",Potency
COc1cc(CNCc2ccc(OC)c3ccccc23)cc(OC)c1OC,-29.2%,
O=C(c1cccc(S(=O)(=O)N2CCOCC2)c1)N1CCOCC1,3.35%,
COCCn1c(SCc2nc3cc(OC)c(OC)cc3c(=O)[nH]2)nnc1-c1ccncc1,1.35%,
COCCNC(=S)Nc1cc(S(=O)(=O)N2CCOCC2)ccc1N1CCCCC1,-7.53%,
CCc1cccc(NC(=O)COC(=O)c2cc(=O)c3ccccc3o2)c1,22.4%,
CCOC(=O)C1CCN(C(=O)C2CCN(S(=O)(=O)c3c(C)noc3C)CC2)CC1,-3.05%,
CCCCC(=O)Nc1nnc(S(=O)(=O)N(C)Cc2ccco2)s1,21.1%,
O=C(c1ccc(-n2cnnn2)cc1)N1CCN(C(c2ccccc2)c2ccccc2)CC1,,2.62 µM (active)
COc1ccc(CNS(=O)(=O)c2ccc(-c3cnc(C4CC4)o3)cc2)cc1,5.18%,
CCCNC(=O)c1ccc(N2CCC3(CC2)CC(c2ccc(Cl)cc2)=NO3)c([N+](=O)[O-])c1,-27.8%,
CCc1nc(Nc2ccc3nccnc3c2)c2oc3ccccc3c2n1,,1.04 µM (active)
CCC(NC(=O)C1CCCC1)c1ccc(C)cc1 (configuration not stated),5.68%,
Cn1c(N)cc(-c2ccc(F)cc2)c(C#N)c1=O,-9.99%,
Cc1cccc(NC(=O)c2ccc([N+](=O)[O-])o2)c1,,13.1 µM (active)
O=C(NCc1cccs1)c1ccc(CS(=O)Cc2ccccc2Cl)o1 (configuration not stated),14.7%,
Cn1cccc1C(=O)NNC(=O)COc1ccc(Br)cc1,4.6%,
Cc1cc(C)c2[nH]c(=O)c(CN(Cc3ccccc3)C(=S)NCCCN(C)C)cc2c1,,13.1 µM (active)
COc1ccc(CCNC(=O)COc2ccc3c(c2)OCO3)cc1,8.33%,
COc1ccc(C)cc1N(CC(=O)N1CCCC1)S(=O)(=O)c1ccccc1,-18.3%,
O=C(c1cc2sccc2n1Cc1ccc(F)cc1)N1CCc2ccccc21,,14.7 µM (active)
CN1CCc2nc(SC(C(=O)O)c3ccccc3)c(C#N)c(-c3cccs3)c2C1 (configuration not stated),-13.9%,
CS(=O)(=O)N1CCN(C(=O)CSc2ccccc2)CC1,14.8%,
Cc1cc(C)nc(N/N=C/c2ccc([N+](=O)[O-])o2)n1,-1.43% [at 0.00184 µM],
CCOc1ccc(N2C(=O)CSC2=NC#N)cc1,-21.6%,
O=C(Nc1c2c(nn1-c1cccc(Cl)c1)CS(=O)(=O)C2)c1cccs1,-0.404%,
Clc1ccc2c(c1)C1=C(C(c3ccncc3)O2)C(c2ccc(Br)cc2)n2ncnc2N1 (configuration not stated),,13.1 µM (active)

Structure (SMILES),"activity change, negative = inhibition",Potency
N#CCc1ccc(NC(=O)c2ccccc2C(=O)Nc2ccc(CC#N)cc2)cc1,20.5%,
CCc1ccc(-c2cc(C)no2)cc1S(=O)(=O)NCCc1ccc(S(N)(=O)=O)cc1,-28.2%,
COc1ccc(/C=C(\NC(=O)c2ccccc2)C(=O)NCCN2CCOCC2)cc1OC,3.72%,
O=C(CNC(=O)c1ccc(Br)o1)NCC1CCCO1 (configuration not stated),24.5%,
CN(C)S(=O)(=O)c1ccc(C(=O)NCC2(N3CCOCC3)CCCCC2)cc1,-19.4%,
CC(=O)Nc1ccc(NC(=O)CSc2nnnn2-c2ccccc2F)cc1,7.75%,
COC(=O)c1cc(NC(=O)c2ccco2)ccc1N1CCOCC1,37.6%,
COc1ccccc1N(CC(=O)NC1CCCC1)C(=O)C1(C)CC(=O)N=C2C=CC(C)=CN21 (configuration not stated),5.48%,
COc1ccccc1C(=O)Nc1ccc(OCC(=O)N2CCCCC2)cc1,33.9%,
CC(C)(C)n1nnnc1C(c1ccc2ncccc2c1)N1CCSCC1 (configuration not stated),,9.28 µM (active)
COCCn1c(SCC(=O)N2CCCCCC2)nc2c(c1=O)SCC2,-12.2%,
CC(C)c1c(C(=O)N/N=C/c2ccc(-c3ccccc3)cc2)nnn1-c1nonc1N,13.7%,
CNS(=O)(=O)c1ccc(NC(=O)Nc2ccc3c(c2)OCO3)cc1,125%,
O=C(Cc1c(Cl)cccc1Cl)NC1CC1,1.57%,
O=C(CN1C(=O)c2cccc3cccc(c23)C1=O)N1CCCCC1,-23.4%,
CC1=C(C(=O)OCC2CCCCC2)C(c2ccc(F)cc2)NC(=O)N1 (configuration not stated),29.1%,
Cc1cccc(NC(=S)NC(=O)c2ccc(Br)o2)c1,29.3%,
Cc1nc(C)c(C(=O)N(c2ccc(C)c(C)c2)C(C(=O)NCc2ccco2)c2ccccc2)s1 (configuration not stated),,11.7 µM (active)
COc1ccc(CNc2ncnc3ccccc23)cc1,-8.38%,
O=C(Nc1ncccn1)c1cccs1,22.9%,
C=CCOc1ccc(C(=O)Nc2ccccc2C(=O)N2CCCC2)cc1,-4.59%,
Cc1csc2nc(COC(=O)c3cccc(N(C)C)c3)cc(=O)n12,159%,
Cc1ccc(CCNC(=O)c2ccc3nc4ccccc4c(=O)n3c2)cc1,7.18%,
COC(=O)C1=C(Nc2ccc(C)cc2)C=C(C)C(C(=O)OC)C1c1ccc(F)cc1 (configuration not stated),,3.7 µM (active)
